Assay [1] relates to Zika virus NS2B-NS3 protease (unlinked complex). As to the kind of experiment: Primary screen GU Rhodamine qHTS for Zika virus inhibitors: Unlinked NS2B-NS3 protease assay (AID 1347159). Note: % is set by controls: 0 for no effect and ±100 for the full control effect; nearly all actives have a fitted effect of over 60% in size. The method, boiled down:
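Noncovalent NS2B hydrophilic domain/NS3 protease complex (25 nM final) in 10 mM Tris-HCl pH 8.0, 0.01% Tween 20, preincubated 15 min with compounds (up to 114 microM), then 1.5 microM Rhodamine110 substrate. Fluorescence change over 15 min fitted to 4-parameter Hill.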

Assay [2] can be described thus: Primary qHTS for inhibitors of nuclear receptor binding SET domain protein 2 (NSD2) in an isogenic RCH-ACV NSD2 p.E1099K mutant (9B) (AID 1645876). Note: nearly all actives have a fitted effect of over 70% in size. Note: potency is the fitted concentration of half-maximal effect. In general terms: In qHTS, concentration-response curves come from the screen itself.
The target of assay [3] is Catechol O-methyltransferase (Homo sapiens) (UniProt P21964). As to the kind of experiment: Confirmatory Screen for Target Class Profiling of Small Molecule Inhibitors of Methyltransferases (AID 1745852; calls by dose curve; note: potency is the fitted concentration of half-maximal effect; for activity change, negative = inhibition: % is set by controls: 0 for no effect and ±100 for the full control effect). The settings on record: MTase-Glo luminescence, SAH detection, recombinant enzyme; measured here: COMT max response; stronger effect = lower value.
Assay [4] addresses Guanidinoacetate N-methyltransferase (Homo sapiens) (UniProt Q14353). The description is as above. Conditions: activity change, negative = inhibition: at 57.3 µM (top of the series) unless noted.
In assay [5] the target is Nicotinamide N-methyltransferase (Homo sapiens) (UniProt P40261). Described as above. The settings on record: MTase-Glo luminescence, SAH detection, recombinant enzyme; measured here: NNMT max response; stronger effect = lower value.
The target of assay [6] is Phenylethanolamine N-methyltransferase (Homo sapiens) (UniProt P11086). The description is as above. Conditions: MTase-Glo luminescence, SAH detection, recombinant enzyme; measured here: PNMT max response; stronger effect = lower value.
Assay [7] deals with CRL-7250. Put plainly: Cytotoxic Profiling of Annotated Libraries Using Quantitative High-Throughput Screening (AID 1296008). For max response: % is set by controls: 0 for no effect and ±100 for the full control effect. Note: nearly all actives have a fitted effect of over 60% in size. Note: potency is the fitted concentration of half-maximal effect. The settings on record: Five cell lines viability, CellTiter-Glo ATP luminescence, 48-72 h; max response: stronger effect = lower value. In a few lines: (§1)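 Cells exposed to compounds for 48 or 72 hr at 37 degrees Celsius. Viability read as ATP-coupled luminescence with CellTiter-Glo after 10 min at room temperature.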
On the technique in general: In ATP-based viability assays light output follows the ATP content of the culture.

The subject of the next assay is HACAT. As to the kind of experiment: qHTS assay to identify novel small-molecules to repurpose for Merkel cell carcinoma treatment (AID 1296009). Note: nearly all actives have a fitted effect of over 60% in size. Conditions: MCC and control cell lines, CellTiter-Glo viability, 72 h; at 44.8 µM (top of the series) unless noted. In a few lines: (§2)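 Cells were incubated with compound for 72 hr at 37 degree celsius before CellTiter-Glo addition. Luminescence was normalized with no-cell wells as full cytotoxicity and DMSO as baseline.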

The test system of another assay is HeLa. As to the kind of experiment: Primary qHTS to identify gynecologic anti-cancer compounds using libraries of approved drugs and bioactive compounds (AID 1345084). Note: % is set by controls: 0 for no effect and ±100 for the full control effect; nearly all actives have a fitted effect of over 55% in size. Conditions: Gynecologic cancer cell panel viability, ATPlite luminescence, 48 h; series mostly up to 57.5 µM. In a few lines:
(§3)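 Cells, 1,000 per well, plated 16 h, then exposed 48 h at 37 C to compounds. Viability by ATPlite luminescence after 15 min at room temperature.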

The subject of a further assay is SKOV3. Described as above. The settings on record: Gynecologic cancer cell panel viability, ATPlite luminescence, 48 h; series mostly up to 57.5 µM. In a few lines: as §3
Assay [8] in a line: P-glycoprotein substrates identified in KB-8-5-11 adenocarcinoma cell line, qHTS therapeutic library screen (AID 1346987). Note: nearly all actives have a fitted effect of over 65% in size. Note: potency is the fitted concentration of half-maximal effect. In a few lines: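 KB-8-5-11: colchicine-selected sub-line of KB-3-1 over-expressing P-gp; assay medium lacked colchicine. 72 h drug exposure at 37 degree C, CellTiter-Glo.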
The subject of another assay is KB-3-1. Put plainly: Cytotoxic Profiling of Annotated Libraries Using Quantitative High-Throughput Screening (AID 1296008). For max response: % is set by controls: 0 for no effect and ±100 for the full control effect. Note: nearly all actives have a fitted effect of over 60% in size. Note: potency is the fitted concentration of half-maximal effect. Conditions: Five cell lines viability, CellTiter-Glo ATP luminescence, 48-72 h; max response: stronger effect = lower value. In a few lines: as §1
Assay [9] in a line: Primary qHTS for inhibitors of nuclear receptor binding SET domain protein 2 (NSD2) in an RCH-ACV wild type WT cells (2C) (AID 1645877). Note: nearly all actives have a fitted effect of over 70% in size. Note: potency is the fitted concentration of half-maximal effect.
For assay [10], the system named is CRL-7250. As to the kind of experiment: qHTS assay to identify novel small-molecules to repurpose for Merkel cell carcinoma treatment (AID 1296009). Note: nearly all actives have a fitted effect of over 60% in size. Conditions: MCC and control cell lines, CellTiter-Glo viability, 72 h; series mostly up to 92 µM. In a few lines:
as §2

Another assay deals with NIH3T3. The assay is described as above. The settings on record: MCC and control cell lines, CellTiter-Glo viability, 72 h; at 44.8 µM (top of the series) unless noted. In a few lines:
as §2

In another assay the test system is HEK293. Put plainly: Cytotoxic Profiling of Annotated Libraries Using Quantitative High-Throughput Screening (AID 1296008). For max response: % is set by controls: 0 for no effect and ±100 for the full control effect. Note: nearly all actives have a fitted effect of over 60% in size. Note: potency is the fitted concentration of half-maximal effect. Conditions: Five cell lines viability, CellTiter-Glo ATP luminescence, 48-72 h; max response: stronger effect = lower value. The method, boiled down:
as §1

Assay [11] addresses Cytochrome P450 2D6 (Homo sapiens) (UniProt P10635). As to the kind of experiment: Cytochrome P450 family 2 subfamily D member 6 (CYP2D6) small molecule antagonists: luciferase biochemical (cell-free) qHTS assay (AID 1645840; active = well fitted curve in the direction sought with a large enough effect in the repeat runs; an effect the other way counts as inactive or inconclusive; note: potency is the fitted concentration of half-maximal effect; nearly all actives have a fitted effect of over 55% in size). In a few lines:
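P450-Glo luminescent screen: recombinant CYP2D6 enzyme–proluciferin substrate mix preincubated with compound 10 min at room temperature, then NADPH regeneration added for 1 h at room temperature. Detection reagent added for 20 min; luciferin light read as relative luminescence units.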

The target of assay [12] is Cytochrome P450 2C9 (Homo sapiens) (UniProt P11712). As to the kind of experiment: Cytochrome P450 family 2 subfamily C member 9 (CYP2C9) small molecule antagonists: luciferase biochemical (cell-free) qHTS assay (AID 1645842; active = well fitted curve in the direction sought with a large enough effect in the repeat runs; an effect the other way counts as inactive or inconclusive; note: nearly all actives have a fitted effect of over 55% in size; note: potency is the fitted concentration of half-maximal effect). The method, boiled down:
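Luminescence, after 20 min with luciferin detection reagent, reflected CYP2C9 turnover during a 1 h NADPH-driven reaction at 37C. Enzyme-substrate mix contained 0.4% bovine serum albumin and was preincubated with compound 10 min at room temperature.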

Assay [13] can be described thus: qHTS drug screen for cell cycle checkpoint inhibitors in PARPi-resistant BRCA-mutant ovarian cancer cell lines. (AID 1963452; calls by dose curve). Conditions: PEO1/OlaR viability, CellTiter-Glo luminescence, 96 h, stronger effect = lower value. The method, boiled down:
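PEO1, PEO4 and PEO1/OlaR ovarian cancer cells, 600 per well, exposed 96 h at 37C to a dilution series. Viability read by CellTiter-Glo luminescence, normalized to DMSO and empty wells; activity summarized as Z-AUC.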

Inconclusive results are not listed. Calls of active or inactive are those of the source. Unless noted, calls come from the whole dose curve; as a rule, active = well fitted curve in the direction sought with a large enough effect; inconclusive = small, poorly fitted or top-dose-only effect, or another doubt; inactive = no such curve, though single readings can be large; an effect the other way counts as inactive or inconclusive.

Chain of Phenylethanolamine N-methyltransferase (Homo sapiens) (P11086 whole entry, looked up): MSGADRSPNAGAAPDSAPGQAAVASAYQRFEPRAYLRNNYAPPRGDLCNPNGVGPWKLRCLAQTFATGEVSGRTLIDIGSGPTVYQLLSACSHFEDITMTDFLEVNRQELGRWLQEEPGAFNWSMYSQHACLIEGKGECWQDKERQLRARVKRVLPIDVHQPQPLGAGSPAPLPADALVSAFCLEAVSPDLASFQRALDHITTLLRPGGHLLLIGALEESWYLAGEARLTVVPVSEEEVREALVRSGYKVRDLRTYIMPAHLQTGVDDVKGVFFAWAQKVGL
Chain of Catechol O-methyltransferase (Homo sapiens) (P21964 whole entry, looked up): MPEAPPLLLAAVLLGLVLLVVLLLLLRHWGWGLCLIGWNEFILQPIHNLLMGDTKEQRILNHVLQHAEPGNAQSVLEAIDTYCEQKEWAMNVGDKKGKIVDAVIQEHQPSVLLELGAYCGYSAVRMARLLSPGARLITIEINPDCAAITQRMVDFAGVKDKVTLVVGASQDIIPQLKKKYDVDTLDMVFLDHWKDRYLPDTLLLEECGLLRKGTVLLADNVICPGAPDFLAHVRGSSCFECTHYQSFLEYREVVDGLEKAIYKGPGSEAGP
Chain of Nicotinamide N-methyltransferase (Homo sapiens) (P40261 whole entry, looked up): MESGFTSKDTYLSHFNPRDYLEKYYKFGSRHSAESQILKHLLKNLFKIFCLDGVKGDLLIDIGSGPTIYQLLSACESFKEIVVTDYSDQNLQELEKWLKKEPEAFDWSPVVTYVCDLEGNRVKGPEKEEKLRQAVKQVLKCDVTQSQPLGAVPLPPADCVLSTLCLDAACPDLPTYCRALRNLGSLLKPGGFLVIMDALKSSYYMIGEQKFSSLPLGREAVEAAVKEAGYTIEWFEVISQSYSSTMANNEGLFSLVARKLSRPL
Chain of Cytochrome P450 2D6 (Homo sapiens) (P10635 whole entry, looked up): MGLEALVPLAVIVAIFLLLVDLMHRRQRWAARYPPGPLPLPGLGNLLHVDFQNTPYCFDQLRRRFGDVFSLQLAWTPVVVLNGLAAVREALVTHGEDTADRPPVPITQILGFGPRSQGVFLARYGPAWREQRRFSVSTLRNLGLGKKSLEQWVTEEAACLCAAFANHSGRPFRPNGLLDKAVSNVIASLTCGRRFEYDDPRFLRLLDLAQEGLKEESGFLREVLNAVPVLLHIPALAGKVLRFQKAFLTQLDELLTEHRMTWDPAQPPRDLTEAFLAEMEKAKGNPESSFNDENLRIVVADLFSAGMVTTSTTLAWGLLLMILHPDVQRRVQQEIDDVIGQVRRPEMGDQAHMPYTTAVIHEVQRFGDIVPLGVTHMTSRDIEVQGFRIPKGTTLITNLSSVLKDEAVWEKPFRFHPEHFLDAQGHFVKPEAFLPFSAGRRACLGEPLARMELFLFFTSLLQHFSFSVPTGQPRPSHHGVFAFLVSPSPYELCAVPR
Chain of Cytochrome P450 2C9 (Homo sapiens) (P11712 whole entry, looked up): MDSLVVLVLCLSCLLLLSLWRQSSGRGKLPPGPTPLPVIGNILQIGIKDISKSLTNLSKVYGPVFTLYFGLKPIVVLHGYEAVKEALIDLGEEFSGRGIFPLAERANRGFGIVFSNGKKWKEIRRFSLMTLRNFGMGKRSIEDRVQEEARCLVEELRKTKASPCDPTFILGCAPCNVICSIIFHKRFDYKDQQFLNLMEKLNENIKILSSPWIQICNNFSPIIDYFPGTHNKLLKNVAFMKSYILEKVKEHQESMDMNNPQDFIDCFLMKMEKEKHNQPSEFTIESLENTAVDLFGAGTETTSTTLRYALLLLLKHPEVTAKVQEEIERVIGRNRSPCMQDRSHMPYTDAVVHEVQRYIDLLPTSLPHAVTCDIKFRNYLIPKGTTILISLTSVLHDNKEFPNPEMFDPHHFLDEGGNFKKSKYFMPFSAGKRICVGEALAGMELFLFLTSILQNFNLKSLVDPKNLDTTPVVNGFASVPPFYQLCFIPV

On to `CCCCOC(=O)c1ccnc2cc(C(OCCN3CCCCC3)c3ccccc3Cl)sc12` (stereo unspecified), for which the Potency result (in assay [1]; in the assay with HeLa; in the assay with SKOV3) was “inactive” each time. Moreover, the Potency in assay [2] was 23 µM (active). Further, the results for the activity in [3], in assay [5] and in assay [6] were -6.9%, -22.8% and -16.1%, respectively. Further, the activity change, negative = inhibition in assay [4] stood at 6.41%. Further, the max response in the assay on CRL-7250 [7] is -4.2% (inactive). For the same compound, the outcome in the assay with HACAT was “inactive”.
`COC(=O)C12C(=O)C(C)(O)C(=O)C1(C)C(C)=CC1C3(C=O)CCC(OC(C)=O)C(C)(C)C3CCC12C` (stereo unspecified): the Potency entry (in [8]; in the assay with SKOV3) was “inactive” each time. In addition, the results for the max response in the assay on CRL-7250 [7] and with KB-3-1 were -2.11% (inactive) and 6.36% (inactive), respectively.
Regarding `CCC1CN2CCc3cc(OC)c(OC)cc3C2CC1CC1=NCCc2cc(O)c(OC)cc21` (stereo unspecified), the Potency entry (in [8]; in assay [1]; in [2]; in the assay with HeLa; in the assay on SKOV3) was “inactive” in each case. Also, the activity in [3] was -74.9%; in [5], -6.53%; in [6] it was -6.3%. Moreover, the activity change, negative = inhibition in [4] is -9.58% [at 29.8 µM]. Moreover, the max response was -0.358% (inactive) with CRL-7250 [7] and -7.09% (inactive) with KB-3-1. The outcome with HACAT was “inactive [at 17.4 µM]”.
Turning to `C[C@]12CC[C@H](O[C@@H]3O[C@H](CO)[C@@H](O)[C@H](O)[C@H]3O)CC1=CC[C@@H]1C2CC[C@]2(C)[C@@H](C3=CC(=O)OC3)CC[C@]12O` (stereo partly specified), the Potency is 4.85 µM (active) in assay [8], 2.42 µM (active) in assay [2], 5.41 µM (active) in assay [9] and 3.43 µM (active) in the assay with CRL-7250 [7]. Also, the Potency entry in [1] was “inactive”.
Turning to `C[C@H]1CCC[C@H](O)CCC/C=C/c2cc(O)cc(O)c2C(=O)O1`, the Potency is 14.5 µM (active) in [2], 14.5 µM (active) in assay [9] and 3.41 µM (active) in assay [4]. Moreover, the activity is -96.3% in [3], -89% in assay [5] and -98.1% in [6]. Moreover, the outcome with CRL-7250 [7] and in the assay on NIH3T3 was “inactive” throughout. The Potency result with CRL-7250 [10], in the assay with HeLa and in the assay with SKOV3 was “inactive” each time.
With `Cc1ccccc1C1=CCN(C)CC1`, the Potency result in assay [8], in assay [1], in [2] and in [9] was “inactive” throughout. The max response with HEK293 is -19.5% (inactive); in the assay with KB-3-1, 6.53% (inactive).
For `C[C@H](Nc1ncnc2nc[nH]c12)c1nc2ccc(F)cc2c(=O)n1-c1ccccc1`, the Potency in assay [11] was 15.1 µM (active); in assay [12] it was 12 µM (active). The results for the Z-AUC in assay [13], in [13] (measured here: PEO1 parental Z-AUC) and in assay [13] (measured here: PEO4 Z-AUC) were 0.252 (inactive), 0.609 and 0.915, respectively. In addition, the max response in the assay with CRL-7250 [7] was -36.2% (inactive); with KB-3-1 it was -3.18% (inactive). The Potency result with HeLa and in the assay with SKOV3 was “inactive” each time.
Turning to `CCOC(=O)Nc1ccc(NCc2c(C)cc(C)cc2C)cc1N`, the Potency result (in assay [1]; in assay [12]; in the assay on CRL-7250 [10]; in the assay with HeLa; in the assay with SKOV3) was “inactive” in each case. The Potency was 2.13 µM (active) in assay [11], 18.3 µM (active) in assay [2] and 9.16 µM (active) in [9]. In the assay with CRL-7250 [7], the outcome was “inactive”.

For the origin of these results see PubChem BioAssay (NCATS).
